Records with an inconclusive call do not appear. Where a call stands in place of a potency, no number is given. Active and inactive are the calls of the source. Unless noted, calls follow the shape of the dose curve; as a rule, active = well fitted curve in the direction sought with a large enough effect in the repeat runs; inconclusive = weak or mixed curves; inactive = no such curve, though single readings can be large; an effect the other way counts as inactive or inconclusive.
Legend:
[1] = qHTS assay for small molecules that induce genotoxicity in human embryonic kidney cells expressing luciferase-tagged ATAD5 - cell viability (AID 651634; calls by dose curve; also: nearly all actives have a fitted effect of over 25% in size; also: potency is read from the fitted curve at half-maximal effect)
Outline: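 After 15.5 hr incubation with compound at 37C, 5% CO2, HEK293T ATAD5-luciferase cells received CellTiter-Fluor reagent; fluorescence intensity was quantified following 30 min at 37C.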

[2] = qHTS assay for small molecule disruptors of the mitochondrial membrane potential - cell viability (AID 720634; calls by dose curve; also: nearly all actives have a fitted effect of over 20% in size; also: potency is read from the fitted curve at half-maximal effect)
Outline: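 ATP-based luminescent viability readout (CellTiter-Glo, 30 min, room temperature) in HepG2 cells multiplexed with the m-MPI membrane potential dye; compound exposure lasted 1 hr at 37 C.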

[3] = qHTS assay for small molecule disruptors of the mitochondrial membrane potential (AID 720635); also: potency is read from the fitted curve at half-maximal effect
Outline: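 HepG2 cells exposed to compound 1 hr at 37C, then Mito-MPS dye 30 min. Ratio read of aggregate (540/590 nm) versus monomer (490/535 nm) fluorescence.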

[4] = qHTS assay to test for compound auto fluorescence at 590 nm (red) in HepG2 cells (AID 720674)
Outline: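 Seeding: 2,000 HepG2 cells/well, MEM/10% FBS, overnight 37 C. Dosing: compound vs DMSO. Incubation: 1 hr, 37 C, 5% CO2. Read: fluorescence 540 ex/590 em, Rose Bengal sodium as red reference.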

[5] = qHTS assay to test for compound auto fluorescence at 535 nm (green) in HepG2 cells (AID 720675)
[6] = qHTS assay to test for compound auto fluorescence at 590 nm (red) in HEK293 cells (AID 720679)
Outline: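 Each well held 2,000 HEK293 cells in medium containing 10% dialyzed FBS. Following 4-5 hr attachment at 37C, 23 nL test compound or DMSO was added; plates sat overnight, and red fluorescence (540/590nm) was recorded.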

[7] = qHTS assay to test for compound auto fluorescence at 535 nm (green) in HEK293 cells (AID 720680)
[8] = qHTS assay to test for compound auto fluorescence at 460 nm (blue) in HEK293 cell free culture (AID 720681)
Outline: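 Compounds were added to cell-free DMEM with 10% FBS and fluorescence read directly. The blue channel used 405 nm excitation and 460 nm emission, with triamterene as the reference fluorophore.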

[9] = qHTS assay to test for compound auto fluorescence at 535 nm (green) in HEK293 cell free culture (AID 720682)
Outline: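 Green-channel intensity (Ex/Em 485/535 nm) was recorded from compound-treated wells containing only DMEM with 10% FBS. Fluorescein provided the equivalency standard.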

[10] = qHTS assay to test for compound auto fluorescence at 590 nm (red) in HEK293 cell free culture (AID 720683)
Outline: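 Cell-free wells of DMEM with 10% FBS received compound, and intrinsic fluorescence was read at excitation/emission 540/590 nm. Values expressed as equivalence to Rose Bengal sodium.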

[11] = qHTS assay to test for compound auto fluorescence at 590 nm (red) in HepG2 cell free culture (AID 720684)
Outline: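 Rose Bengal sodium served as the reference for red signal. Test compounds were dispensed into serum-containing MEM (10% FBS) without cells, and plates were read at 540/590 nm.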

[12] = qHTS assay to test for compound auto fluorescence at 460 nm (blue) in HepG2 cell free culture (AID 720685)
Outline: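 Cell-free plates of MEM plus 10% FBS received 23 nL compound or DMSO vehicle; blue-channel (405/460 nm) intensity scored against triamterene as reference fluorophore.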

[13] = qHTS assay to test for compound auto fluorescence at 535 nm (green) in HepG2 cell free culture (AID 720686)
[14] = qHTS assay to test for compound auto fluorescence at 460 nm (blue) in HepG2 cells (AID 720687)
Outline: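 HepG2 cells in MEM with 10% FBS, attached overnight at 37 C, were exposed to compound or DMSO for 1 hr at 37 C, 5% CO2. Blue fluorescence was read at 405/460 nm, with triamterene as reference fluorophore.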

[15] = qHTS assay for small molecule agonists of the p53 signaling pathway - cell viability (AID 651633; calls by dose curve;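 also: p53RE-bla HCT reporter cells with a stable beta-lactamase p53 reporter; nearly all actives have a fitted effect of over 30% in size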)
Outline: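 p53RE-bla cells were treated with compound for 16 hours at 37 C. Cytotoxicity was then measured as CellTiter-Glo luminescence after 30 min at room temperature.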

[16] = qHTS assay to test for compound auto fluorescence at 460 nm (blue) in HEK293 cells (AID 720678)
Outline: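 Cells were seeded and left to adhere for 4-5 hr at 37C. Compounds were then pin-transferred. After an overnight incubation at 37C under 5% CO2, intrinsic fluorescence at 405/460 nm was measured and referenced to triamterene.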

[17] = biological target: Glucocorticoid receptor (Homo sapiens) (UniProt P04150); experiment: qHTS assay to identify small molecule agonists of the glucocorticoid receptor (GR) signaling pathway (AID 720691; active = well fitted activation curve with a large enough effect in the signal ratio in the repeat runs, not every such curve was filed as active; the % refers to the signal ratio); details: GR-bla HeLa, beta-lactamase reporter ratio, 18 h; activation: at 62.4 µM (top of the series)
Outline: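 Cells: GR-bla HeLa, endogenous GR with stably integrated GRE-beta-lactamase reporter. Treatment 18 h, 37 C, compounds delivered in DMSO. Detection via LiveBLAzer B/G FRET substrate, 2 h RT, fluorescence intensity.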

Sequence of Glucocorticoid receptor (Homo sapiens) (P04150 whole entry, looked up): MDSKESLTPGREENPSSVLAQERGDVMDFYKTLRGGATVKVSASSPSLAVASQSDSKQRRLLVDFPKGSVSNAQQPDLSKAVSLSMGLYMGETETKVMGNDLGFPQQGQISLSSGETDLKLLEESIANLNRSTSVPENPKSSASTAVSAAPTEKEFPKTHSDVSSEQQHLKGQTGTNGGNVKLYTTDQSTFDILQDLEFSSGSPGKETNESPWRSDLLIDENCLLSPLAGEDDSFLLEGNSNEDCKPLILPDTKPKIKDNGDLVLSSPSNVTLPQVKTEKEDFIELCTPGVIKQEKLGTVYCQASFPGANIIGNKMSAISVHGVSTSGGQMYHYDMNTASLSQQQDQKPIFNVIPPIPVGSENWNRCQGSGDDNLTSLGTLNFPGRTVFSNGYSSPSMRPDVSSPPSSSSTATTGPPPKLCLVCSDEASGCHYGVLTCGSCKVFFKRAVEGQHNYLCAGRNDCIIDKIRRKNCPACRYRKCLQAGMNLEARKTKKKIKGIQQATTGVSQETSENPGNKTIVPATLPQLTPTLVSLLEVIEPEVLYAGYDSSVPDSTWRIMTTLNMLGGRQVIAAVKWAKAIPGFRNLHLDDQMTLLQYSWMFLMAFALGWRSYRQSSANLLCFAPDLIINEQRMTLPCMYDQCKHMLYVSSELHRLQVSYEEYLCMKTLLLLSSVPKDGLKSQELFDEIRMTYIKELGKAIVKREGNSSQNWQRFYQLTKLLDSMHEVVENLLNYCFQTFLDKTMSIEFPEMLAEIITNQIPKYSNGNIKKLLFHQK

Row | Compound | Potency [1] | Potency [2] | Potency [3] | Potency [4] | Potency [5] | Potency [6] | outcome [7] | Potency [8] | outcome [9] | Potency [10] | Potency [11] | Potency [12] | Potency [13] | Potency [14] | Potency [15] | Potency [16] | Potency [17]
1 | CC/C(=C(\c1ccc(O)cc1)c1ccc(OCCN(C)C)cc1)c1ccccc1 | 61.3 µM (active) | 68.7 µM (active) | 24.4 µM (active) | inactive | inactive | inactive | inactive | inactive | inactive | inactive | inactive | inactive | inactive | inactive | – | – | –
2 | CSc1cnc(C)cn1 | – | inactive | inactive | inactive | inactive | inactive | inactive | inactive | inactive | inactive | inactive | inactive | inactive | inactive | inactive | inactive | inactive
3 | O=C(OCC1CO1)C1CCCCC1C(=O)OCC1CO1 (stereo not given) | inactive | inactive | inactive | – | inactive | inactive | inactive | inactive | inactive | inactive | inactive | inactive | inactive | inactive | inactive | inactive | –
